Bioassay records: PubChem, The Scripps Research Institute Molecular Screening Center
rCAG RNA binder = molecules binding r(CAG) RNA repeats | AID 651821 | r(CAG) RNA repeat, TO-PRO-1 dye displacement fluorescence | actives 1.3% (n = 370,000) | inhibition, % at 3 µM;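 active = inhibition above the plate cutoff, the mean of all test compounds on that plate plus 3 SD, cut at about 35% in these data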;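 also: higher means more dye released from RNA so lower well fluorescence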
ABHD5 PLIN5 PPI = inhibitors of human ABHD5-perilipin-5 interaction | Q00G26+Q8WTS1 | Split G. princeps luciferase complementation, luminescence, 4 h | inhibition, % at 4 µM | actives 0.78% (n = 360,000);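 active = inhibition above the mean inhibition across every tested compound plus 3 SD, cut at about 22% in these data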
PRMT1 inh = PRMT1 (human) inhibition, primary screen; Q99873; recombinant PRMT1, activity-based probe fluorescence polarization; inhibition, % at 2.79 µM; actives 1.3% (n = 370,000);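 active = inhibition above about 21% made by adding two undisclosed values, limit read from the data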
NOD2-RIPK2 inh = inhibitors of human NOD2-RIPK2 interaction. AID 624267. CHO BLA complementation NOD2-RIPK2, CCF4 ratio. inhibition, % at 4.98 µM. actives 0.38% (n = 360,000); in the data active = inhibition above about 21%
Target sequence (O43353 whole entry, looked up): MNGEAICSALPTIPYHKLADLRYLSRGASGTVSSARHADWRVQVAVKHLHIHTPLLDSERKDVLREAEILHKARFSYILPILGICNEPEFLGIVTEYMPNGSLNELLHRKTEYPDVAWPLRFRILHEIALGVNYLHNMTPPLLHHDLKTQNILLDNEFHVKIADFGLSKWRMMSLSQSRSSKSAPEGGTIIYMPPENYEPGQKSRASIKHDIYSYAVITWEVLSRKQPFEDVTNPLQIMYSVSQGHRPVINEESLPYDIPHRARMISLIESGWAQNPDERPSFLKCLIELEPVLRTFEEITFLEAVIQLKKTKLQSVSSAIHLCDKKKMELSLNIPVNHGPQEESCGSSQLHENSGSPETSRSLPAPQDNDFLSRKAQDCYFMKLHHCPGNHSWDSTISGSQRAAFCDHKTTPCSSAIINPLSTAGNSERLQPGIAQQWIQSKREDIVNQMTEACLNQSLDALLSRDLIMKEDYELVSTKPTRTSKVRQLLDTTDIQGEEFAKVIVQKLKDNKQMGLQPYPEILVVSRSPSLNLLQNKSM
TLR4 MyD88 comp = blocks binding of human TLR4 to MyD88; O00206+Q99836; AID 861; actives 0.18% (n = 200,000); HeLa CL3-4 TLR4/MyD88 BLA complementation, FRET ratio; inhibition, % at 8.4 µM; in the data active = inhibition above about 25%
TLR9-MyD88 block = inhibitors of human TLR9-MyD88 binding; Q9NR96+Q99836; CHO BLA complementation TLR9-MyD88, CCF4 FRET ratio; inhibition, % at 4.98 µM; actives 0.21% (n = 340,000); AID 504734;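 active = inhibition above the mean over all tested compounds plus 3 SD, cut at about 21% in these data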
rCAG bind conf = r(CAG) RNA repeat binding, confirmation; inhibition, % at 3 µM; AID 652065; shares compounds with rCAG RNA binder; actives 70% (n = 4,300); TO-PRO-1 dye displacement fluorescence;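 active = inhibition above a per-plate cutoff, the mean inhibition of sample wells plus 3 SD, cut at about 35% in these data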;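 also: loss of TO-PRO-1 fluorescence as compound displaces dye from 1x1 AA loop RNA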
dCAG dye counter = disrupts DNA CAG TO-PRO-1 complex, flagging rCAG hits; d(CAG) DNA oligo TO-PRO-1 dye displacement, fluorescence; shares compounds with rCAG RNA binder; actives 94% (n = 4,300); inhibition, % at 3 µM;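 active = inhibition above its plate's cutoff, the mean test-well inhibition plus 3 SD, cut at about 4.8% in these data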;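 also: hits displace the dye from DNA and so lower well fluorescence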
DNA CAG DR = disrupts DNA CAG TO-PRO-1 complex in dose response; shares compounds with rCAG RNA binder; DNA CAG/GTC duplex TO-PRO-1 dye displacement fluorescence; IC50, µM; actives 20% (n = 250); AID 686960; in the data active = IC50 below about 10 µM
Each line names hits and unclear results; the compound was inactive in the other large screens (follow-up assays come after a bar, where shown). In the library only some 3.3% were active in any assay of this set; here they are far more common.

COc1ccc(NS(=O)(=O)c2ccc(Cl)c(N)c2)cc1Br	none
CC(C)(C)NC(=O)NC(=O)COC(=O)c1cccc(NS(=O)(=O)c2ccc(F)c(F)c2)c1	none
CC(C)(C)c1ccc(S(=O)(=O)NC(=O)C2(C)CCN2C(=O)Cc2ccccc2Cl)cc1 (centres undefined)	rCAG RNA binder 47 (no result: TLR4 MyD88 comp, TLR9-MyD88 block) | rCAG bind conf 56 | dCAG dye counter 21
CCN1CCN(Cc2ccc(NC(=O)c3ccc(C)c(NC(=O)c4ccc5n[nH]nc5c4)c3)cc2C(F)(F)F)CC1	none (no result: TLR4 MyD88 comp)
Cc1c(NC(=O)COc2ccc(C(C)C)cc2)c(=O)n(-c2ccccc2)n1C	none (no result: TLR4 MyD88 comp)
O=C(CC1S/C(=N/N=C2CCCCCC2)NC1=O)Nc1ccc(Br)cc1F (centres undefined)	none (no result: TLR4 MyD88 comp)
CCN(CC)S(=O)(=O)c1cc(C(=O)O)ccc1Cl	none
CCCC[C@@H]1C=C(C(=O)O)[C@H](c2ccc(Br)cc2)N1S(=O)(=O)c1ccc(C)cc1	rCAG RNA binder 53.0 (no result: TLR4 MyD88 comp) | rCAG bind conf 54.2 | dCAG dye counter 19.1
CN(C)c1ccc(N=Nc2ccc(S(N)(=O)=O)cc2)cc1	none (no result: TLR4 MyD88 comp)
COc1ccc(C(=O)Nc2ccc(S(=O)(=O)Nc3onc(C)c3C)cc2)c(OC)c1	rCAG RNA binder 41 | rCAG bind conf inactive | dCAG dye counter inactive
CCCC[C@@H]1C=C(C(=O)O)[C@H](c2ccc(CC)cc2)N1S(=O)(=O)c1ccc(C)cc1	rCAG RNA binder 65.7 (no result: TLR4 MyD88 comp) | rCAG bind conf 49.1 | dCAG dye counter 15.1
CCOc1ccc(N=C2NC(=O)CS2)cc1	none (no result: TLR4 MyD88 comp)
CC(=O)c1ccc(NC(=O)Nc2sc(NS(=O)(=O)c3ccccc3)nc2C)cc1	rCAG RNA binder 38 | rCAG bind conf inactive | dCAG dye counter 8.2
CCOC(=O)[C@]12CCCC3=C1N(CCC3)C(=O)[C@@H](CC(=O)N1CCN(C(=O)C3CC3)CC1)C2	none (no result: ABHD5 PLIN5 PPI, NOD2-RIPK2 inh, TLR4 MyD88 comp, TLR9-MyD88 block)
COC(=O)c1sc(N2C(=O)C(O)=C(C(=O)c3ccc(C)o3)C2c2ccc([N+](=O)[O-])cc2)nc1C (centres undefined)	rCAG RNA binder 66 (no result: TLR4 MyD88 comp) | rCAG bind conf 68 | dCAG dye counter 28 | DNA CAG DR 3.3
CC1(C(=O)NS(=O)(=O)c2ccc3c(c2)CCO3)CCN1C(=O)C1(c2ccc(Cl)cc2)CCC1 (centres undefined)	rCAG RNA binder 36 (no result: TLR4 MyD88 comp, TLR9-MyD88 block) | rCAG bind conf inactive | dCAG dye counter inactive
CC1(C(=O)NS(=O)(=O)c2ccc(Cl)cc2)CCN1C(=O)C1(c2ccc(Cl)cc2)CCC1 (centres undefined)	rCAG RNA binder 55 (no result: TLR4 MyD88 comp, TLR9-MyD88 block) | rCAG bind conf 56 | dCAG dye counter 18
O=C(Nc1ccc(C(=O)O)cc1)/C(=C\C=C\c1ccccc1)NC(=O)c1ccccc1Br	rCAG RNA binder 54 (no result: TLR4 MyD88 comp) | rCAG bind conf 35 | dCAG dye counter 12
Nc1ccn([C@@H]2O[C@H](C(=O)N[C@H](Cc3ccccc3)C(=O)N[C@H]3CCCCNC3=O)[C@@H](O)[C@H]2O)c(=O)n1	none (no result: ABHD5 PLIN5 PPI, NOD2-RIPK2 inh, TLR4 MyD88 comp, TLR9-MyD88 block)
CN(CC(=O)Nc1ccc(N2CCOCC2)cc1)C(=O)CCNC(=O)c1ccc(Br)cc1	none (no result: TLR4 MyD88 comp)
O=C(O)c1cccc(NC(=S)N/N=C/c2ccccc2OCc2ccc(Br)cc2)c1	rCAG RNA binder 80 | rCAG bind conf 85 | dCAG dye counter 55
O=C1c2ccccc2C(O)(c2ccccc2)N1c1ccc([N+](=O)[O-])cc1Cl (centres undefined)	rCAG RNA binder 40 (no result: TLR4 MyD88 comp) | rCAG bind conf 40 | dCAG dye counter 10
N#Cc1c(-c2ccccc2)nc(SCC(=O)Nc2ccc(OC(F)(F)Cl)cc2)[nH]c1=O	rCAG RNA binder 90 (no result: TLR4 MyD88 comp) | rCAG bind conf 85 | dCAG dye counter 58
COC(=O)/C(C#N)=C/c1ccc(-c2ccc(S(N)(=O)=O)cc2)o1	none (no result: TLR4 MyD88 comp)
COc1cc(OC)cc(-c2c(-c3cccs3)c3cc(Br)ccc3n2C)c1	rCAG RNA binder 40, PRMT1 inh 25 (no result: TLR4 MyD88 comp) | rCAG bind conf inactive | dCAG dye counter 9.3
Cc1cc(N2C(=O)C(O)=C(C(=O)c3cc4ccccc4o3)C2c2cccc(Br)c2)no1 (centres undefined)	rCAG RNA binder 69.5 (no result: TLR4 MyD88 comp) | rCAG bind conf 79.3 | dCAG dye counter 45.8
Cc1cc(C)c(NC(=O)CN(C)C(C)C(=O)N2CCc3ccccc32)c(C)c1 (centres undefined)	none (no result: TLR4 MyD88 comp)
Cc1cccc(N2C(=O)C(O)=C(C(=O)c3cccs3)C2c2ccccc2)n1 (centres undefined)	none (no result: TLR4 MyD88 comp)
O=C(NCc1ccccc1)C1c2ccccc2OCC(=O)N1CC(F)(F)F (centres undefined)	none (no result: TLR4 MyD88 comp, TLR9-MyD88 block)
COCC(=O)Nc1sc2c(c1C(=O)OC)CCCC2	none
O=C(Nc1ccc(-c2csc(Nc3ccc(Cl)cc3)n2)cc1)c1cccc(C(F)(F)F)c1	rCAG RNA binder 44 (no result: ABHD5 PLIN5 PPI, NOD2-RIPK2 inh, TLR4 MyD88 comp, TLR9-MyD88 block) | rCAG bind conf inactive | dCAG dye counter 11
O=C(O)c1cccc(-n2cccc2/C=C2/NC(=O)N(c3cccc(Cl)c3)C2=O)c1	rCAG RNA binder 36 (no result: TLR4 MyD88 comp) | rCAG bind conf 35 | dCAG dye counter 10
CCCC[C@@H]1Cc2[nH][nH]c(=O)c2[C@H](c2ccc3ccccc3c2)O1	none (no result: TLR4 MyD88 comp, TLR9-MyD88 block)
COc1cc(/C=C2/SC(=S)N(CC(=O)O)C2=O)ccc1OC(=O)c1ccco1	rCAG RNA binder 41 (no result: TLR4 MyD88 comp) | rCAG bind conf 46 | dCAG dye counter 15
N#C/C(=N\Nc1ccc(Cl)cc1)C(=O)c1ccsc1	rCAG RNA binder 47 (no result: TLR4 MyD88 comp) | rCAG bind conf 40 | dCAG dye counter 8.1
CC[C@@H]1C=C(C(=O)O)[C@H](c2ccc(Br)cc2)N1S(=O)(=O)c1ccc(C)cc1	none (no result: TLR4 MyD88 comp)
COc1ccc(S(=O)(=O)NCCC(=O)N2CCCN(C)CC2)cc1	none (no result: TLR4 MyD88 comp)
Cc1ccc(O)c(N=Cc2cc(Cc3ccccc3)cc([N+](=O)[O-])c2O)c1	rCAG RNA binder 46 | rCAG bind conf inactive | dCAG dye counter 16
Cc1cc(C)n(CCC(=O)N2CCCC(N3CCN(c4cccc(Cl)c4)CC3)C2)n1 (centres undefined)	none (no result: TLR4 MyD88 comp)
COc1cc(C2CC(=O)N3CN(Cc4ccco4)CSC3=C2C#N)ccc1OCc1ccccc1 (centres undefined)	rCAG RNA binder 42 | rCAG bind conf inactive | dCAG dye counter 9.8
CCN=c1scc(C)n1/N=C/c1ccc(O)c(O)c1O	rCAG RNA binder 38, PRMT1 inh 60 | rCAG bind conf 49 | dCAG dye counter 19
COC(=O)c1c(NC(=O)C2CCCCC2C(=O)O)sc2c1CCCCC2 (centres undefined)	rCAG RNA binder 48 | rCAG bind conf inactive | dCAG dye counter 5.7
CCOC(=O)c1c(N)c2cc([N+](=O)[O-])ccc2n1C	none (no result: TLR4 MyD88 comp)
